Assay results: PubChem BioAssay (EPA / NIEHS)
Activity calls are given as the source filed them. How the source made its calls: active means hit-call score of the fitted dose curve at least 0.9, where 1 is the maximum; inactive means score below 0.9.

test: ATG_TA_CIS: Attagene CIS-FACTORIAL HepG2 Assay for human TA Basal Promoter (AID 2282964); settings: HepG2 Attagene CIS-factorial TA basal promoter reporter; actives raise or lower the signal
Protocol: ATG_CIS is a cell-based, multiplexed-readout assay that uses HepG2, a human liver cell line, with measurements taken at 24 hours after chemical dosing in a 24-well plate.ATG_TA_CIS is one of 52 assay component(s) measured or calculated from the ATG_CIS assay. It is designed to make measurements of mRNA induction, a form of inducible reporter, as detected with fluorescence intensity signals by Reverse transcription polymerase chain reaction (RT-PCR) and Capillary electrophoresis technology.Data from the assay component ATG_TA_CIS was analyzed into 1 assay endpoint. This assay endpoint, ATG_TA_CIS, was analyzed with bidirectional fitting relative to DMSO as the negative control and baseline of activity. Using a type of inducible reporter, measures of mRNA for gain or loss-of-signal activity can be used to understand the background control at the transcription factor-level as they relate to the gene . Furthermore, this assay endpoint can be referred to as a secondary readout, because this assay has produced multiple assay endpoints where this one serves a background control function. To generalize the intended target to other relatable targets, this assay endpoint is annotated to the background measurement intended target family, where the subfamily is internal marker.
Human liver HepG2 cells are transiently transfected with multiple reporter transcription units (MRTUs) in 6-well plates using FuGene 6 reagent (Roche; 3 ml FuGene/1 mg DNA). The MRTU constructs are regulated by a cis-regulating element (promoter). […] A major difference between the CIS and TRANS system is that in CIS activities of endogenous TFs are measured, whereas the TRANS assay evaluates changes in activities of exogenous, chimeric NR-Gal4 proteins. […] At the end of 24 hour incubation, total RNA was isolated using TriZol reagent (Invitrogen). The isolated RNA is then reverse-transcribed using oligo(dT) primer and Mo-MLV reverse transcriptase (Invitrogen) with DNAse I (Ambion) treatment for 30 min. The one-tenth of the produced cDNA was amplified by PCR using Taq DNA polymerase (Invitrogen) and two reporter sequence-specific primers. The PCR products were fluorescently labeled by primer extension with 6-arboxyfluorescein (6-FAM) 5'-labeled reporter sequence-specific primer (2 min at 95 C, 20 s at 68 C and 10 min at 72 C) and these products were digested with 5U of HpaI (New England Biolabs) for 2h at 37 C. The fragments were purified using Qiaquick PCR columns (Qiagen), analyzed on an ABI 3130xL genetic analyzer (Applied Biosystems) with peak positions identified by using a set of X-rhodamine (ROX)-labeled MapMarker1000 molecular weight standards (BioVentures). The raw capillary electrophoresis data was processed using Attagraph software (Attagene).

outcome, inactive:
Sc1nc2ccccc2s1, O=C(CC(C(=O)OC1CCCCC1)S(=O)(=O)O)OC1CCCCC1 (stereo not given), Cc1cc(C)c(S(=O)(=O)O)cc1N=Nc1cc(S(=O)(=O)O)c2ccccc2c1O, CCCN[C@H]1CCc2nc(N)sc2C1, CCOc1ccc2c(c1)C(C)CC(C)(C)N2 (stereo not given), Cc1ccccc1S(N)(=O)=O, COc1cccc(OC)c1C(=O)O, CCCCOC(=O)COc1ccc(Cl)cc1Cl, OCCOCCOCCOCCOCCO, Nc1nnc(-c2ccc([N+](=O)[O-])o2)o1, CCc1cc(C(N)=S)ccn1, OCCc1ccccn1, O=C(C(=O)c1ccccc1)c1ccccc1, CCCCCCC(O)CCCCCCCCCCC(=O)OC (stereo not given), Oc1ccc(Cl)cc1C1CCCC1, CCC(C)=NO, CCCCCC[C@@H](O)C/C=C\CCCCCCCC(=O)O, Cc1ccnc(N)c1, CCCCCCCCCCCCCCCCCC[N+](C)(C)C, [O-][n+]1ccc(Cl)cc1, CC(C)(Oc1ccc(Cl)cc1)C(=O)O, NC(N)=Nc1nc(CSCCC(N)=NS(N)(=O)=O)cs1, COc1c2occc2cc2ccc(=O)oc12, CC1(C)S[C@@H]2[C@H](NC(=O)[C@H](N)c3ccccc3)C(=O)N2[C@H]1C(=O)O, Cc1ccccc1S(=O)(=O)O, CC(C)CC(=O)CC(C)C, CC=CC(=O)O, O=C(O)/C=C/C(=O)O, CCCCCC1CCCC(=O)O1 (stereo not given), C[Si](C)(C)O[Si](C)(C)O[Si](C)(C)C, CC/C=C\CC/C=C/C(OCC)OCC, c1ccc2c(c1)Oc1ccccc1S2, CCCCC(CC)COC(=O)CS (stereo not given), COc1ccccc1OCC(O)CO (stereo not given), NCc1ccccc1, O=C1NC(=O)[C@@H]2CC=CC[C@H]12, CN(C)c1ccc(C(c2ccccc2)c2ccc(N(C)C)cc2)cc1, CCCC(=O)OC, CCC(C)C1N=C(C)C(C)S1 (stereo not given), COC(=O)CCSCCC(=O)OC
